According to PubChem BioAssay (EPA / NIEHS):
Activity calls are given as the source filed them. The calls were made as follows: active = hit-call score of the fitted dose curve at least 0.9, where 1 is the maximum; inactive = score below 0.9.

Test: Tanguay_ZF_120hpf_DP24: Oregon State University Tanguay Lab 24 Hour Post-fertilization zebrafish Assay for Delayed Development (AID 2284390)
Description: Tanguay_ZF_120hpf is a whole embryo, multiplexed endpoint assay using zebrafish larvae exposed for 120 hours post fertilization on a 96-well plate.Tanguay_ZF_120hpf_DP24 is […] measured or calculated from the Tanguay_ZF_120hpf assay. It is designed to make measurements of zebrafish development as detected with brightfield microscopy of developing zebrafish embryos.Data from the assay component Tanguay_ZF_120hpf_DP24 was analyzed into 1 assay endpoints. This assay endpoint, Tanguay_ZF_120hpf_DP24, was analyzed in the positive analysis fitting direction relative to DMSO as the negative control and baseline of activity. Using a type of morphology reporter, gain-of-signal activity can be used to understand changes in developmentals as they relate to the whole embryo. To generalize the intended target to other relatable targets, this assay endpoint is annotated to the zebrafish development intended target family, where the subfamily is embryonic morphogenesis.
Zebrafish husbandry: Tropical 5D wild-type adult zebrafish were housed in at an approximate density of 1000 per 100 gallon tank at the Sinnhuber Aquatic Research Laboratory, Oregon State University, Corvallis, OR. Each tank was kept at standard laboratory conditions of 28C on a 14-h light/10-h dark photoperiod in fish water consisting of reverse osmosis water supplemented with a commercially available salt (Instant Ocean). Spawning funnels were placed into the tanks the night prior, and embryos were collected and staged. To increase bioavailability, the chorion was enzymatically removed using pronase (63.6mg/ml, >/= 3.5U/mg, Sigma-Aldrich: P5147) at 4 hours post fertilization (hpf) using a custom automated dechorionator.Chemical exposures: Six hpf dechorionated embryos were placed 1 embryo per well in a 96-well plate prefilled with 90 ul of EM using automated embryo placement systems (AEPS). Ten microliters of each row of dilution plate 2 was added to 2 exposure plates. The final DMSO concentration used was 0.64% (vol/vol). Thirty-two embryos were also exposed to 5uM trimethyltin chloride (positive control). Plates were sealed to prevent evaporation and foil covered to reduce light exposure and kept in a 28C incubator. Embryos were statically exposed until 120 hpf. At 24 hpf, embryos were assessed for photomotor response using a custom photomotor response analysis tool (PRAT) and for developmental toxicity endpoints (MO24: mortality at 24 hpf, DP: developmental progression, SM: spontaneous movement, and NC: notochord distortion). At 120 hpf, locomotor activity was measured using Viewpoint Zebralab and assessed for 13 endpoints. Zebrafish acquisition and analysis program (ZAAP), a custom program designed to inventory, acquire, and manage zebrafish data, was used to collect developmental endpoints as either present or absent (i.e., binary responses were recorded). If mortality occurred for an embryo (at either 24 or 120 hpf), the non-mortality endpoints were not measured.

| Structure (SMILES) | outcome | AC50 |
| --- | --- | --- |
| O=S(=O)(Cl)C(F)(F)C(F)(F)C(F)(F)C(F)(F)C(F)(F)C(F)(F)C(F)(F)C(F)(F)F | inactive | – |
| O=C(O)C(F)(F)C(F)(F)C(F)(F)C(=O)O | inactive | – |
| C=CC(=O)OCCC(F)(F)C(F)(F)C(F)(F)C(F)(F)F | inactive | – |
| NC(=O)C(F)(F)C(F)(F)C(F)(F)C(F)F | inactive | – |
| CCN(CCO)S(=O)(=O)C(F)(F)C(F)(F)C(F)(F)C(F)(F)C(F)(F)C(F)(F)C(F)(F)C(F)(F)F | inactive | – |
| CN(C(=O)C(F)(F)C(F)(F)C(F)(F)F)[Si](C)(C)C | inactive | – |
| NC(=O)C(F)(F)C(F)(F)C(F)(F)F | inactive | – |
| O=S(=O)(O)CCC(F)(F)C(F)(F)C(F)(F)C(F)(F)C(F)(F)C(F)(F)C(F)(F)C(F)(F)F | – | 79.2 µM (active) |
| O=C(O)C(F)(F)C(F)(F)C(F)(F)OC(F)(C(F)(F)F)C(F)(F)F | inactive | – |
| C[Si](Cl)(Cl)CCC(F)(F)C(F)(F)C(F)(F)C(F)(F)C(F)(F)C(F)(F)F | inactive | – |
| OCC(F)(F)C(F)(F)C(F)(F)C(F)(F)C(F)(F)C(F)(F)C(F)(F)C(F)(F)CO | inactive | – |
| O=S(=O)(OCC(F)(F)F)C(F)(F)C(F)(F)C(F)(F)C(F)(F)F | inactive | – |
| OCC(F)(F)C(F)(F)C(F)(F)CO | inactive | – |
| C=CC(=O)OCC(F)(F)C(F)(F)C(F)(F)COC(=O)C=C | – | 14.1 µM (active) |
| CO[Si](C)(CCC(F)(F)C(F)(F)C(F)(F)C(F)(F)C(F)(F)C(F)(F)F)OC | inactive | – |
| NS(=O)(=O)C(F)(F)C(F)(F)C(F)(F)C(F)(F)C(F)(F)C(F)(F)F | – | 57.6 µM (active) |
| NC(=O)C(F)(F)C(F)(F)C(F)(F)C(F)(F)C(F)(F)C(F)(F)C(F)(F)F | inactive | – |
| FC(F)(F)C(F)(F)C(F)(F)C(F)(F)C(F)(F)C(F)(F)C(F)(F)CCI | inactive | – |
| CCOC(=O)CC(=O)C(F)(F)C(F)(F)F | inactive | – |

| Structure (SMILES) | outcome | AC50 |
| --- | --- | --- |
| OCC(O)CC(F)(F)C(F)(F)C(F)(F)C(F)(F)C(F)(F)C(F)(F)C(F)(F)C(F)(F)F (configuration not stated) | inactive | – |
| OCCCC(F)(F)C(F)(F)C(F)(F)C(F)(F)C(F)(F)C(F)(F)C(F)(F)C(F)(F)F | inactive | – |
| O=C(F)C1(F)C(F)(F)C(F)(F)C(F)(F)C(F)(F)C1(F)F | inactive | – |
| NC(=O)C(F)(F)C(F)(F)C(F)(F)C(F)(F)C(N)=O | inactive | – |
| C=CC(=O)OCC(F)(F)C(F)(F)C(F)(F)C(F)(F)C(F)(F)C(F)(F)C(F)(F)C(F)F | inactive | – |
| OCC(O)CC(F)(F)C(F)(F)C(F)(F)C(F)(F)F (configuration not stated) | inactive | – |
| OC(O)C(F)(F)C(F)(F)F | inactive | – |
| O=C(O)CCC(F)(F)C(F)(F)C(F)(F)C(F)(F)C(F)(F)C(F)(F)C(F)(F)F | inactive | – |
| FC(F)(F)C(F)(F)C(F)(F)CC1CO1 (configuration not stated) | inactive | – |
| O=C(O)CCC(F)(F)C(F)(F)C(F)(F)F | inactive | – |
| NC(O)(C(F)(F)F)C(F)(F)F | inactive | – |
| OCC(F)(F)C(F)(F)C(F)(F)C(F)(F)C(F)(F)C(F)(F)CO | inactive | – |
| O=C(O)C(F)(F)C(F)(F)C(F)(F)OC(F)(F)F | inactive | – |
| CNS(=O)(=O)C(F)(F)C(F)(F)C(F)(F)C(F)(F)C(F)(F)C(F)(F)C(F)(F)C(F)(F)F | inactive | – |
| O=S(=O)(O)CCC(F)(F)C(F)(F)C(F)(F)C(F)(F)F | inactive | – |
| COC(F)(C(F)F)C(F)(F)F (configuration not stated) | inactive | – |
| FC(F)(F)C(F)(F)C(F)(F)C(F)(F)C(F)(F)C(F)(F)CC[Si](Cl)(Cl)Cl | inactive | – |
| OCCCCC(F)(F)C(F)(F)C(F)(F)C(F)(F)F | inactive | – |
